Assay results from the supplement of paper PMC11732987, “Enantioselective OTUD7B fragment discovery through chemoproteomics screening and high-throughput optimisation” (Communications Chemistry, 2025).

Legend:
Assay in all cases: log2 ratio of Biotin-Ahx-Ub-VS probe labelling (fragment/DMSO); higher = less target engagement (more negative = stronger competition), active = hit call of the paper (q ≤ 0.05, log2 ratio ≤ -1)
Settings in all cases: compound concentration: 200 uM; treatment time: 3 h
USP42 = molecular target: T1, USP42 (UniProt Q9H9J4)
T1 sequence (whole entry): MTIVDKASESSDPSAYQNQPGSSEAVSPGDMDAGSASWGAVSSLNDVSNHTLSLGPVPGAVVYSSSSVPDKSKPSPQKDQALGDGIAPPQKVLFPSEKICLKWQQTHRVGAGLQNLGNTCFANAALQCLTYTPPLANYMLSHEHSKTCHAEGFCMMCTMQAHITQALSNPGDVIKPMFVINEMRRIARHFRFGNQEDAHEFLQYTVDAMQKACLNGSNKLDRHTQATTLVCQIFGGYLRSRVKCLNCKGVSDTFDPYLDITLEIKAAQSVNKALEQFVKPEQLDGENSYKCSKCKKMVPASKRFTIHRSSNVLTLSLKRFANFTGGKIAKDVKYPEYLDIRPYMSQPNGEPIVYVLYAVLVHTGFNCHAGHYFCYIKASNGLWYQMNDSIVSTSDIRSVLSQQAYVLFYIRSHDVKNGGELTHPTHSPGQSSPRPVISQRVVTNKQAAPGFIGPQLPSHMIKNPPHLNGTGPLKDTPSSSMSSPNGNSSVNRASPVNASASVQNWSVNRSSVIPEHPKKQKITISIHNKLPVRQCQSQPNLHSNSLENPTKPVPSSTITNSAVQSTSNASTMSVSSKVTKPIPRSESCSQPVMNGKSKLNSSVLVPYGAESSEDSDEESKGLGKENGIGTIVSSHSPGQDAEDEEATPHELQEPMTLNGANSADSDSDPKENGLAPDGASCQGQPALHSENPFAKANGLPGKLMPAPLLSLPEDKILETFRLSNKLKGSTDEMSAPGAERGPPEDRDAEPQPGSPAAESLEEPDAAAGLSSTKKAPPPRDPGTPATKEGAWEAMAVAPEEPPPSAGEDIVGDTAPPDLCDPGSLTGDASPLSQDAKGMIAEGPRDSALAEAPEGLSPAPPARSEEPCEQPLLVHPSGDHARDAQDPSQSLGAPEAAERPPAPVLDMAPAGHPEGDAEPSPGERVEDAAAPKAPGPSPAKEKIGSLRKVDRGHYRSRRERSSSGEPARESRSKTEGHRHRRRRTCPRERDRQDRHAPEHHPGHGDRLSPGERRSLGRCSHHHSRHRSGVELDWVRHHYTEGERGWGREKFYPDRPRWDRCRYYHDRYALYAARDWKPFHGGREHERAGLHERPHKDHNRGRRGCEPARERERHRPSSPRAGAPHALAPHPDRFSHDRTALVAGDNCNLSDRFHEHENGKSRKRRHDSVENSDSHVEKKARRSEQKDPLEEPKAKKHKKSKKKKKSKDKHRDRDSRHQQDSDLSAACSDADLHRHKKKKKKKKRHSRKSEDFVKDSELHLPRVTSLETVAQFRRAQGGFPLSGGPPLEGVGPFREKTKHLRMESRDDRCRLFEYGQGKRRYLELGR
Outline: (§1)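 Each value is an average log2 ratio of fragment to vehicle, tested by unpaired t-test. The underlying Spectronaut label-free quantities were global-median-normalised, and only proteins with ≥2 unique peptides were included. Triplicate HEK293T lysate samples (495 µg) were exposed to fragment at 200 µM or vehicle for 3 h, then to Biotin-Ahx-Ub-VS at 0.5 µM final for 1 h, before NeutrAvidin enrichment of labelled DUBs, LysC and trypsin digestion, and diaPASEF LC-MS/MS.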

USP46 = USP46 (UniProt P62068)
Outline: as §1

USP47 = molecular target: T2, USP47 (UniProt Q96K76)
T2 sequence (whole entry): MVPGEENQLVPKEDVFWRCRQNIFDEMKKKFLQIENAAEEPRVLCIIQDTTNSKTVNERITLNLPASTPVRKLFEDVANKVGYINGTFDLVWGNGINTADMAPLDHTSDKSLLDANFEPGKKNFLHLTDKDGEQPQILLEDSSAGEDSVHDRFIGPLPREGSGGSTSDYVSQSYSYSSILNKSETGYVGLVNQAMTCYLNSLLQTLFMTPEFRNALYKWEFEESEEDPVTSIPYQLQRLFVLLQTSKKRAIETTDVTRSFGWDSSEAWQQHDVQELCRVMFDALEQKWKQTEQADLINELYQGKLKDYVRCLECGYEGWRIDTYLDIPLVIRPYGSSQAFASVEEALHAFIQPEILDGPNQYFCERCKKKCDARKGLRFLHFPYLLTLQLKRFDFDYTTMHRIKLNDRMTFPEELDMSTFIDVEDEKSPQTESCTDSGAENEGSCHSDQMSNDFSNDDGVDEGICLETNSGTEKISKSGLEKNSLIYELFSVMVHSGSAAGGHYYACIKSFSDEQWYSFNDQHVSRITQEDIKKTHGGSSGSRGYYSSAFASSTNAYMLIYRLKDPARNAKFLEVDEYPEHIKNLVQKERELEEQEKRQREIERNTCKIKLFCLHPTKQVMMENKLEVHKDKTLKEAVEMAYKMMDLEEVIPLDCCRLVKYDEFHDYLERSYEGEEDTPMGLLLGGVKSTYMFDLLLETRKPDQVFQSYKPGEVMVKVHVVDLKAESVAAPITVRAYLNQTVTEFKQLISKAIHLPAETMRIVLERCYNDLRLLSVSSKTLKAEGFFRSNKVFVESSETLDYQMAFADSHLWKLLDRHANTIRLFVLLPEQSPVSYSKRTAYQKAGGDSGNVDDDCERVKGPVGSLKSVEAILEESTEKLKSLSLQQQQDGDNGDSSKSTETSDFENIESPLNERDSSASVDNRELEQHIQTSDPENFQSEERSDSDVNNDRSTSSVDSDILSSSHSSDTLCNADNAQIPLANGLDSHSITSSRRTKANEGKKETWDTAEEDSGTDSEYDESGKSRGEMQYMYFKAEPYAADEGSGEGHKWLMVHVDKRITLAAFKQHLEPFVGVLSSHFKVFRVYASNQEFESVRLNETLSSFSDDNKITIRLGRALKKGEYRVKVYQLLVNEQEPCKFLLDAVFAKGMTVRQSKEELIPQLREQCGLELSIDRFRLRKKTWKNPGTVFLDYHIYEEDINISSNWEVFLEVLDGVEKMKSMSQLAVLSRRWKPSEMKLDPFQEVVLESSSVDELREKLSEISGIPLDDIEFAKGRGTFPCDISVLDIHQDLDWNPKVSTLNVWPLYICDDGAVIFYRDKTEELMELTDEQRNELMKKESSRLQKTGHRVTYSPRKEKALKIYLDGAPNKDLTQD
Outline: as §1

USP48 = molecular target: T3, USP48 (UniProt Q86UV5)
T3 sequence (whole entry): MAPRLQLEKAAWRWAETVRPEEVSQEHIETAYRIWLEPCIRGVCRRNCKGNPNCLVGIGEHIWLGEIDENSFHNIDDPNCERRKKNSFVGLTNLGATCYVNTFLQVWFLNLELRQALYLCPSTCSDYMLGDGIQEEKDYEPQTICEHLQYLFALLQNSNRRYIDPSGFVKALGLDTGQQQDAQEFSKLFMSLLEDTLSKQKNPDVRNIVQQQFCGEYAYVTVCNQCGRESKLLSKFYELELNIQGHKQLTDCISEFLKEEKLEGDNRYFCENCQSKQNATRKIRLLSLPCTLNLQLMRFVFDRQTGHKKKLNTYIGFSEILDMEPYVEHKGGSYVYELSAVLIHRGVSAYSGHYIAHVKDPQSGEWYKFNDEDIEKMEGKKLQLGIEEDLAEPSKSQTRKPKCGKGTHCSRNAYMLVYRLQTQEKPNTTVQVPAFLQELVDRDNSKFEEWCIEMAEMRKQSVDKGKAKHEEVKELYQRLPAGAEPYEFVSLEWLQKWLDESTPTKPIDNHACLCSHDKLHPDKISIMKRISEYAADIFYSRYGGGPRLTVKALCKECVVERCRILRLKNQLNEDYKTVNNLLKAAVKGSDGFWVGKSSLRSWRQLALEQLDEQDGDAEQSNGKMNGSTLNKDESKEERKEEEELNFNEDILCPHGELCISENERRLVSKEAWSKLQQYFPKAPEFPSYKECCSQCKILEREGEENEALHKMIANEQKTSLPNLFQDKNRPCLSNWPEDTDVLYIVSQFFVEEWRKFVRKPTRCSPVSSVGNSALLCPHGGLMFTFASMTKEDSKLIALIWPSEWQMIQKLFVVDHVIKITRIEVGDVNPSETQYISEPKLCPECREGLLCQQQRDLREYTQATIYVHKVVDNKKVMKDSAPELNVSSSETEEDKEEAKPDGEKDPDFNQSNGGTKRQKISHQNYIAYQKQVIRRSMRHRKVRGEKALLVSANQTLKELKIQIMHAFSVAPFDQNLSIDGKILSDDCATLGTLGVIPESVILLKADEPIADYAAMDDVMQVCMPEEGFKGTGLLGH
Outline: as §1

USP5 = molecular target: T4, USP5 (UniProt P45974)
T4 sequence (whole entry): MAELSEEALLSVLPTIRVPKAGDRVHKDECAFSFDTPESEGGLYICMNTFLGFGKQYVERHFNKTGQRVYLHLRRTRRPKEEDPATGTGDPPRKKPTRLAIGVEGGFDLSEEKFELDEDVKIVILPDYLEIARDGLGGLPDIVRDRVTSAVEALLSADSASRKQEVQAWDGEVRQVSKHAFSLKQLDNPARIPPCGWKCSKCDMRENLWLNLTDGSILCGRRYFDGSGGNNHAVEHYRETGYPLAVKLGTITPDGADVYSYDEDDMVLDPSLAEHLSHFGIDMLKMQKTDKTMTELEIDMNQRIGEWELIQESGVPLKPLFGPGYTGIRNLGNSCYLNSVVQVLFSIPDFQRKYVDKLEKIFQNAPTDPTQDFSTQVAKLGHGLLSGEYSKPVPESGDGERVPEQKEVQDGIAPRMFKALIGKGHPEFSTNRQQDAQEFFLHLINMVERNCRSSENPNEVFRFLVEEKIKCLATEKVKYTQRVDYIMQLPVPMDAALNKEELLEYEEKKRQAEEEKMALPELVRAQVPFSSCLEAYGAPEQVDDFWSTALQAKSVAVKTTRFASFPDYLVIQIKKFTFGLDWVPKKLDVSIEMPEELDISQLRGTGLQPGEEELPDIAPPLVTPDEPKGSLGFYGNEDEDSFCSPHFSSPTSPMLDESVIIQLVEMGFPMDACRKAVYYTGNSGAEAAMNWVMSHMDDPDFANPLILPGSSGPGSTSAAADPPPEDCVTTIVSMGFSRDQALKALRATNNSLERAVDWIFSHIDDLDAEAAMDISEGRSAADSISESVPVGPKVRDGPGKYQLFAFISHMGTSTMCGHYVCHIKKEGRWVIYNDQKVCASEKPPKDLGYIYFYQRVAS
Outline: as §1

USP54 = USP54 (UniProt Q70EL1)
Outline: as §1

USP7 = USP7 (UniProt Q93009)
Outline: as §1

USP8 = molecular target: T5, USP8 (UniProt P40818)
T5 sequence (whole entry): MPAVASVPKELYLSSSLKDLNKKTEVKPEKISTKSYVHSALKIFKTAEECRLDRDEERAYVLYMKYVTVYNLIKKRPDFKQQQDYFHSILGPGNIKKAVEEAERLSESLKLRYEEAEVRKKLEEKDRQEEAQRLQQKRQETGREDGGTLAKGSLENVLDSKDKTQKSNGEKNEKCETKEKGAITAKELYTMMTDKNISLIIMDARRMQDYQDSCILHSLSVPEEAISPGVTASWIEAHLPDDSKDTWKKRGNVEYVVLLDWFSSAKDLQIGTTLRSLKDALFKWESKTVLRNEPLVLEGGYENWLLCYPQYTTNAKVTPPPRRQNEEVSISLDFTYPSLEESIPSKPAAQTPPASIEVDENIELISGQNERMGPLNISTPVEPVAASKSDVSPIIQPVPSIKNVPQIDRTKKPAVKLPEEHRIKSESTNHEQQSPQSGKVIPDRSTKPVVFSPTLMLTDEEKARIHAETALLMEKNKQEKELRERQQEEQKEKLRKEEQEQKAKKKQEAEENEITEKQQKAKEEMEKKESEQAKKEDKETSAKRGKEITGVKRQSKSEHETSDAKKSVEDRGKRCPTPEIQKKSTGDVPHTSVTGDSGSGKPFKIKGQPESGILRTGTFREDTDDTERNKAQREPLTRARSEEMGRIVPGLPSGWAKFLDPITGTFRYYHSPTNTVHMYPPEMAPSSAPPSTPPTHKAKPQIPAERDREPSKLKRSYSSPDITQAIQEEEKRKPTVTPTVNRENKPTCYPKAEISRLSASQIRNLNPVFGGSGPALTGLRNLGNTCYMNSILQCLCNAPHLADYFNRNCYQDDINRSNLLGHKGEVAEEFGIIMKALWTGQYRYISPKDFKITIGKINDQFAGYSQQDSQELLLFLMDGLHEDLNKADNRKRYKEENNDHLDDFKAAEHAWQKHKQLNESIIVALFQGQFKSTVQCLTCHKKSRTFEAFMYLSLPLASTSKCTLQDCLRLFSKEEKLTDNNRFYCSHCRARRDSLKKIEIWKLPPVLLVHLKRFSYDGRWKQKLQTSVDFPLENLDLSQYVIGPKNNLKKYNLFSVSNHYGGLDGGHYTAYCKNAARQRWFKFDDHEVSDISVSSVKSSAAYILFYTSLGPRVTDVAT
Outline: as §1

USP9X = USP9X (UniProt Q93008)
Outline: as §1

UniProt O00487 = molecular target: UniProt O00487
Outline: as §1

Measured: log2 ratio of Biotin-Ahx-Ub-VS probe labelling

UniProt O00487, sequence (O00487 whole entry): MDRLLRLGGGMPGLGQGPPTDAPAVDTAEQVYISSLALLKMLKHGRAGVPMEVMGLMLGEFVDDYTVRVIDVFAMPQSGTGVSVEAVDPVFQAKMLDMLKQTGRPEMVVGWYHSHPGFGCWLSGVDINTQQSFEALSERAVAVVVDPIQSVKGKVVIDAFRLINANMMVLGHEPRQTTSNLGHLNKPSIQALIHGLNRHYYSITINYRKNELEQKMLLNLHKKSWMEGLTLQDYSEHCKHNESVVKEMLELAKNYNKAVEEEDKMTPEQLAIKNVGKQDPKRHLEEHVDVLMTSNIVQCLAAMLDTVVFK
USP54, sequence (Q70EL1 whole entry): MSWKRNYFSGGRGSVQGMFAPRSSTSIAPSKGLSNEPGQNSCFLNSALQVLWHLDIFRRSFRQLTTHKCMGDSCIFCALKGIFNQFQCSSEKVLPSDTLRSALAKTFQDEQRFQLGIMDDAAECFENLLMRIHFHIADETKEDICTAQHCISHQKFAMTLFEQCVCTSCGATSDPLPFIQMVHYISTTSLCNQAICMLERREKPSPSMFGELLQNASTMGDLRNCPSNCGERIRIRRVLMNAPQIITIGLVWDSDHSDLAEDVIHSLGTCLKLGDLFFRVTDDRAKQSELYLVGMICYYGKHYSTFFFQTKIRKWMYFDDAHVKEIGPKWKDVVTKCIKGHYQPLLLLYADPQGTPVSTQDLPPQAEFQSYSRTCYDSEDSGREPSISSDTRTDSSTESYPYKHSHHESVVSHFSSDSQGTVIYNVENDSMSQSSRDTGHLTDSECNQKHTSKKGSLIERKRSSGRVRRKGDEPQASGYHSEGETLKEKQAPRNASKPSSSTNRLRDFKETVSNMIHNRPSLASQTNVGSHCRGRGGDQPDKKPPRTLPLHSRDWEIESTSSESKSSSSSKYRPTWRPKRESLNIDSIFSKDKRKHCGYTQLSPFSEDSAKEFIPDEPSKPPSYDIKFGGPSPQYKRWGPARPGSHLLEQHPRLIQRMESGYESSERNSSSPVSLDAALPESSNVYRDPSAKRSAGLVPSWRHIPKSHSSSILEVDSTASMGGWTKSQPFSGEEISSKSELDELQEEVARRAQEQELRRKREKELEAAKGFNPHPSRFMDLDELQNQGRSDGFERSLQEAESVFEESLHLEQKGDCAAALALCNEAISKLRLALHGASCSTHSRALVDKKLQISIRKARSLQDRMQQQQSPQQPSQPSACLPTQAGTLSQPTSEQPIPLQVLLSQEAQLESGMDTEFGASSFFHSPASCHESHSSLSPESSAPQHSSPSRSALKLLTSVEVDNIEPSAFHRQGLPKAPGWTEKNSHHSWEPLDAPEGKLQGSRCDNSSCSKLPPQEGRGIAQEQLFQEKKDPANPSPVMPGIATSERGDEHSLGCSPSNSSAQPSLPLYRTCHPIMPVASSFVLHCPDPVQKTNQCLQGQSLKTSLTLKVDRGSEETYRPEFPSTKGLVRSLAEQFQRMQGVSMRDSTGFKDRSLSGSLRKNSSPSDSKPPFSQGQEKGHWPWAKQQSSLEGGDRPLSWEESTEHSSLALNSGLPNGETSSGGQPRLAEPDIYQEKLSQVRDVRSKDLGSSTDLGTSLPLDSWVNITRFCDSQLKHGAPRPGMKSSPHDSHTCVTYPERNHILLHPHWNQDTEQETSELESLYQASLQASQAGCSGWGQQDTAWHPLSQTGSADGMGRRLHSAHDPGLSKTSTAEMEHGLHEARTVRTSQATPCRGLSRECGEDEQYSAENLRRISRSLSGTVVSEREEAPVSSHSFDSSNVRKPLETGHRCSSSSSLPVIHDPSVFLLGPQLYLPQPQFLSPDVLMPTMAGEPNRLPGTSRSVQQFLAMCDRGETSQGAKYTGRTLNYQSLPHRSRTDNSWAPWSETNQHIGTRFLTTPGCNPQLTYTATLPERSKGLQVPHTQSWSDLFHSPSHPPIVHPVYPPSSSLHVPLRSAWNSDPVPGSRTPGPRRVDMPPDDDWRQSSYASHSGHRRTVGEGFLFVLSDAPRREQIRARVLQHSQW
USP9X, sequence (Q93008 whole entry): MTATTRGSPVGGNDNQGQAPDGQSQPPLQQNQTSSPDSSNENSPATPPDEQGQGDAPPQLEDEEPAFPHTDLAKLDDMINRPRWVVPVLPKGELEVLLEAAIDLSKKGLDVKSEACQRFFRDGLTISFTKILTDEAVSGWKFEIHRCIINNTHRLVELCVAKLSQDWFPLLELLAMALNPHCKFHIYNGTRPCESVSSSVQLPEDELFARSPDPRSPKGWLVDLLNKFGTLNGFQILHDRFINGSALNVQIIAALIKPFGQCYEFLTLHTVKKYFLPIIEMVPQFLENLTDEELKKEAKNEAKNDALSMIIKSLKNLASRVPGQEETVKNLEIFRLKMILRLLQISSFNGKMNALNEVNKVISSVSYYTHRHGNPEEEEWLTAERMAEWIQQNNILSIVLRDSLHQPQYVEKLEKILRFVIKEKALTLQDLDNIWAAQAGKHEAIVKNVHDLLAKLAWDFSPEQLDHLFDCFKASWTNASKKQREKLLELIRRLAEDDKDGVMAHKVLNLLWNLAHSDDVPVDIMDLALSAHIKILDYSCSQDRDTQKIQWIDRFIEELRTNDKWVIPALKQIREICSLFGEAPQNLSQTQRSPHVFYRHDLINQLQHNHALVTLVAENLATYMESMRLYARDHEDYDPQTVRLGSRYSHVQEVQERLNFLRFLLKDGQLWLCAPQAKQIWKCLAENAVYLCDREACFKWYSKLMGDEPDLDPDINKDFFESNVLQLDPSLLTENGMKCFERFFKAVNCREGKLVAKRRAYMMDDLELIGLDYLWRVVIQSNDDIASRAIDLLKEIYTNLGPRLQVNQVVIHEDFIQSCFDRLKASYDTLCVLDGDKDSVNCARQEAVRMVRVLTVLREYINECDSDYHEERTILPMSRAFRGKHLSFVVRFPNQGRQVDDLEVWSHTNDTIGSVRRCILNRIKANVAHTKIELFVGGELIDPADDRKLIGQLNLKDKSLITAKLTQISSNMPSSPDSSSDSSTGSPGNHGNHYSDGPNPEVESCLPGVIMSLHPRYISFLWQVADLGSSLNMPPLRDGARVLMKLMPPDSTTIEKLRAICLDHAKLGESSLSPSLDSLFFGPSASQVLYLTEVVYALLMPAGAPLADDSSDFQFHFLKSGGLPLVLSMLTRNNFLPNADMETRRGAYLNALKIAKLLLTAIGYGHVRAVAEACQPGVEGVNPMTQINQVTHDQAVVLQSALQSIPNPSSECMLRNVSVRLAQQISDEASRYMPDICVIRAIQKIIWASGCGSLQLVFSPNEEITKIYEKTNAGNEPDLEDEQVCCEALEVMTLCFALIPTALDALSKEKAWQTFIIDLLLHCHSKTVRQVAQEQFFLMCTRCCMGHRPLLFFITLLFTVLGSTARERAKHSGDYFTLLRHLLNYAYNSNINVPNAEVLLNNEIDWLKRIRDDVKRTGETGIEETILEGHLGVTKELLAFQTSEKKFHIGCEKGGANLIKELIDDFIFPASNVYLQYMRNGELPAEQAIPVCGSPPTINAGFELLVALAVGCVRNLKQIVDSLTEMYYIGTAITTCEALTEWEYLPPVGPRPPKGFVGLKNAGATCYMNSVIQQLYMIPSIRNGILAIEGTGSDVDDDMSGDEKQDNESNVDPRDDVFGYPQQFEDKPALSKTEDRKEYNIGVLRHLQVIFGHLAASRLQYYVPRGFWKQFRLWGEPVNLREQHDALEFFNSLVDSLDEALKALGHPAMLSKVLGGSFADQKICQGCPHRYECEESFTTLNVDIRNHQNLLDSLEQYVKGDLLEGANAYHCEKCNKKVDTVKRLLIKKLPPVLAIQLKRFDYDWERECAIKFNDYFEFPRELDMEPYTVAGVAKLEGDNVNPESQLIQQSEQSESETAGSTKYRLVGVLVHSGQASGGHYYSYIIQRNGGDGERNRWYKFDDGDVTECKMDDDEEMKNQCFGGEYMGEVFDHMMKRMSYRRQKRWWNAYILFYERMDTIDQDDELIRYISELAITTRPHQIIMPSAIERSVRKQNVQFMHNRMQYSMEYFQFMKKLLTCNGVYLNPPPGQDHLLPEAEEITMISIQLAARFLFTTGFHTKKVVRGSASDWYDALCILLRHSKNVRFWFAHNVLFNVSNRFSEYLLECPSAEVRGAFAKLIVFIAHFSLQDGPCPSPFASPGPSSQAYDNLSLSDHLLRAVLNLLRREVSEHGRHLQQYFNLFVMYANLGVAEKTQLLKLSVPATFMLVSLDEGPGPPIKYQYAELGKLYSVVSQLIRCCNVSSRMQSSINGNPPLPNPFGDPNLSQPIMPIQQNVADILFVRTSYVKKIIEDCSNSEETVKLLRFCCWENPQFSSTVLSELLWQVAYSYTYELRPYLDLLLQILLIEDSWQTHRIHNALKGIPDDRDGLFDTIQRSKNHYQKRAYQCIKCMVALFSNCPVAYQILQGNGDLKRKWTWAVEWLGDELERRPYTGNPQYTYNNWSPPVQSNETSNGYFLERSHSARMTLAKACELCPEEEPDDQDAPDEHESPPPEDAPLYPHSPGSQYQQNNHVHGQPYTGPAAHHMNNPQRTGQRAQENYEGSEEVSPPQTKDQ
USP46, sequence (P62068 whole entry): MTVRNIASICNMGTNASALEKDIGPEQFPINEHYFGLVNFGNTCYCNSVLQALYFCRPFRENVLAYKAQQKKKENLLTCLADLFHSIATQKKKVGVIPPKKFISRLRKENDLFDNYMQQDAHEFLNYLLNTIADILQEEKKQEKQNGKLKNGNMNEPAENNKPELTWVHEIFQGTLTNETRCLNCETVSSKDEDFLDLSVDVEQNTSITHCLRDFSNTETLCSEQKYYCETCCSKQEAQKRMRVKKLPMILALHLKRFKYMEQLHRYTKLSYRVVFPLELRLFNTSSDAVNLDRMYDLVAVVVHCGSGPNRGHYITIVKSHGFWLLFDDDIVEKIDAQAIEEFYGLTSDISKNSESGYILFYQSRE

Cc1cccc(C)c1NC(=O)CCl
inactive: USP42 -0.0226 | USP46 -0.0272 | USP47 0.139 | USP48 -0.538 | USP5 -0.194 | USP54 0.412 | USP7 -0.264 | USP8 -0.461 | USP9X -0.187 | UniProt O00487 -0.00227
